The record followed here is PubChem BioAssay (Tox21).

Records with an inconclusive call do not appear. A number with no mark means an inactive call. Calls of active or inactive are those of the source. Unless noted, calls follow the shape of the dose curve; as a rule, active = well fitted curve in the direction sought with a large enough effect in the repeat runs; inconclusive = weak or mixed curves; inactive = no such curve, though single readings can be large; an effect the other way counts as inactive or inconclusive.
% is scaled to controls: 0 for no effect and ±100 for the full control effect.

The first experiment deals with Aryl hydrocarbon receptor (Homo sapiens) (UniProt P35869). As to the kind of experiment: qHTS assay to identify small molecule that activate the aryl hydrocarbon receptor (AhR) signaling pathway (AID 743085). Also: nearly all actives have a fitted effect of over 15% in size. Also: potency is read from the fitted curve at half-maximal effect.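 As to activation: HG2L7.5c1 human HepG2 liver cells with stably integrated DRE-driven firefly reporter.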 To be noted: HepG2 AhR-luc (HG2L7.5c1), luciferase, 24 h; series mostly up to 70.3 µM; activation: at the top concentration. In a few lines: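 HepG2 cells stably carrying a 20-DRE firefly luciferase reporter (HG2L7.5c1) treated with compound for 24 hr at 37C. Luciferase read by ONE-Glo luminescence, with CellTiter-Fluor viability read first.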
Chain of Aryl hydrocarbon receptor (Homo sapiens) (P35869 whole entry, looked up): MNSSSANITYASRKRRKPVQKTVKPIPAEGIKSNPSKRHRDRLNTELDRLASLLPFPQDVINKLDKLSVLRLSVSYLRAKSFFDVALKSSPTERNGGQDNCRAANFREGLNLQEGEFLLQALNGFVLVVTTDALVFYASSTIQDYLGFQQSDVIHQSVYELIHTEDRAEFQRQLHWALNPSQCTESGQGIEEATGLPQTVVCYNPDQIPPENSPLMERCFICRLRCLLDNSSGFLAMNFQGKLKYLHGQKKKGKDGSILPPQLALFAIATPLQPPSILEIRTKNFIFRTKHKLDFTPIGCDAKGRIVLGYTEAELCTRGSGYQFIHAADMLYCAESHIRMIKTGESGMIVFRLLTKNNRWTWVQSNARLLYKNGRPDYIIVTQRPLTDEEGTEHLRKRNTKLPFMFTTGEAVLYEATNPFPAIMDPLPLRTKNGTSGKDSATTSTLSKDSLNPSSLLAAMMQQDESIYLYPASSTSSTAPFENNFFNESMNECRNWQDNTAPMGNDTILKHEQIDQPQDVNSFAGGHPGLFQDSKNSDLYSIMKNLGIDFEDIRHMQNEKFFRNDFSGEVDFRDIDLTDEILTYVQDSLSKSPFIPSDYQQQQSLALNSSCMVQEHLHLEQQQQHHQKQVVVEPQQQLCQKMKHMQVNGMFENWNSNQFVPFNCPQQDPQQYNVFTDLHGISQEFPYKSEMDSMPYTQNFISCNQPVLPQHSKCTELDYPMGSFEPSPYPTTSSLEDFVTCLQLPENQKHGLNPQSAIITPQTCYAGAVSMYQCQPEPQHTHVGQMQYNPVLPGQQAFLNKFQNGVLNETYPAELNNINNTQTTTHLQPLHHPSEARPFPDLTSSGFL
(In qHTS, concentration-response curves come from the screen itself.)
As for `CN1CCC(CN2c3ccccc3Sc3ccccc32)C1` (stereo not given), the “activation” value was 0.14%. `CCC(=O)OCC(=O)[C@@]1(OC(=O)CC)[C@@H](C)C[C@H]2[C@@H]3CCC4=CC(=O)C=C[C@]4(C)[C@@]3(F)[C@@H](O)C[C@@]21C`: the “activation” value is 13.2%. In the case of `COc1ccc(CNCC(O)COc2ccc3[nH]c(=O)ccc3c2)cc1OC` (stereo not given), the “activation” value was -0.341%. Still for that read-out and setting: the result for `CC#CCC(C)[C@H](O)/C=C/[C@@H]1[C@H]2C/C(=C/CCCC(=O)O)C[C@H]2C[C@H]1O` (stereo not given in full) reads 11.4%. Consider `CN1CCN(CCC=C2c3ccccc3Sc3ccc(S(=O)(=O)N(C)C)cc32)CC1`, for which the “activation” value was 1.15%. As for `CN(C)CC/C=C1/c2ccccc2CSc2ccccc21`, the “activation” value is -1.93% [at 32.5 µM]. As to `CCc1ccc2c(c1)N(CC(C)CN(C)C)c1ccccc1S2` (stereo not given), the “activation” value is 4.75%. Still for that read-out and setting: under `CN1CCN(C2=Nc3ccccc3Cc3ccccc32)CC1` stands -1.02%. On the same count and under the same terms, the result for `CC(C)(C)C1(O)CCN2CC3c4ccccc4CCc4cccc(c43)C2C1` (stereo not given) reads 7.23%; that for `CN(C)CCOc1ccccc1Cc1ccccc1` (tested in a mixture with another compound), 6.26%; that for `O=C(O[C@H]1CN2CCC1CC2)N1CCc2ccccc2[C@@H]1c1ccccc1`, -3.04%. Same read-out and setting: under `CC(=O)[C@@]1(O)CC[C@H]2[C@@H]3C=C(Cl)C4=CC(=O)CC[C@]4(C)[C@H]3CC[C@@]21C` stands -1.57%. As for `O=C(CCCN1CCC(n2c(=S)[nH]c3ccccc32)CC1)c1ccc(F)cc1`, the Potency is 11.9 µM (active). Regarding `C=C[C@]1(C)C[C@@H](OC(=O)CSCCN(CC)CC)[C@]2(C)[C@H](C)CC[C@]3(CCC(=O)[C@H]32)[C@@H](C)[C@@H]1O`, the “activation” value is -0.628%. For the compound `CCOC(=O)CN[C@@H](C(=O)N1CC[C@H]1C(=O)NCc1ccc(/C(N)=N/O)cc1)C1CCCCC1`, the “activation” value is -2.79%.

Tested on in another experiment: not listed separately
The experiment can be described thus: qHTS assay to identify small molecule that activate the aryl hydrocarbon receptor (AhR) signaling pathway - cell viability counter screen (AID 743086). Also: nearly all actives have a fitted effect of over 45% in size. Also: potency is read from the fitted curve at half-maximal effect. To be noted: HepG2-AhR-luc viability, CellTiter-Fluor, 24 h; series mostly up to 70.3 µM; viability change, negative = cytotoxic: at the top concentration. The gist of the method:
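HepG2-AhR-luc (HG2L7.5c1) cells, 4000/well, were preincubated 5 h at 37C, exposed to compound in qHTS format for 24 hr at 37C, then given CellTiter-Fluor for 30 min; viability was read as fluorescence in the reporter wells.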
Turning to `C=C[C@]1(C)C[C@@H](OC(=O)CSC(C)(C)CNC(=O)[C@H](N)C(C)C)[C@]2(C)[C@H](C)CC[C@]3(CCC(=O)[C@H]32)[C@@H](C)[C@@H]1O`, the Potency is 3.76 µM (active). Consider `CCC(=O)OCC(=O)[C@@]1(OC(=O)CC)[C@H](C)C[C@H]2[C@@H]3CCC4=CC(=O)C=C[C@]4(C)[C@@]3(F)[C@@H](O)C[C@@]21C`, for which the “viability change, negative = cytotoxic” value was -2.69%. Same read-out and setting: under `O=C(OCCO)c1ccccc1O` stands -14.9%. On the same count and under the same terms, under `CCCCCCCN(CC)CCCC(O)c1ccc(NS(C)(=O)=O)cc1` (stereo not given) stands 2.41%; under `O=C(CCCN1CCC(C(=O)c2ccc(F)cc2)CC1)c1ccc(F)cc1`, -1.76%. On the same count and under the same terms, the result for `C=C1C(=C/C=C2\CCC[C@]3(C)[C@@H]([C@H](C)CCCC(C)(C)O)CC[C@@H]23)C[C@@H](O)C[C@@H]1O` reads -12.6%. `C/C=C(/CC[C@@H](C)[C@H]1CC[C@H]2C3=CC[C@H]4[C@H](C)[C@@H](O)CC[C@]4(C)[C@H]3CC[C@]12C)C(C)C`: the “viability change, negative = cytotoxic” value is 7.95%. `O=C(O)c1c(Cl)c(Cl)c(Cl)c(Cl)c1-c1c2cc(I)c(=O)c(I)c-2oc2c(I)c(O)c(I)cc12`: the Potency is 23.7 µM (active). For the compound `CCCCCCCCCCCCCCCC(=O)O[C@@H]1CC(C)=C(/C=C/C(C)=C/C=C/C(C)=C/C=C/C=C(C)/C=C/C=C(C)/C=C/C2=C(C)C[C@@H](OC(=O)CCCCCCCCCCCCCCC)CC2(C)C)C(C)(C)C1`, the “viability change, negative = cytotoxic” value was -0.871%. Same read-out and setting: under `COc1ccc(CNCC(O)COc2ccc3[nH]c(=O)ccc3c2)cc1OC` (stereo not given) stands -24.8%.

`CC#CCC(C)[C@H](O)/C=C/[C@@H]1[C@H]2C/C(=C/CCCC(=O)O)C[C@H]2C[C@H]1O` (stereo not given in full): the “viability change, negative = cytotoxic” value is -2.47%.

Turning to `CCOc1ccc(N=C(C)Nc2ccc(OCC)cc2)cc1`, the “viability change, negative = cytotoxic” value is -11.1%.

For the compound `CN(C)CCOc1ccccc1Cc1ccccc1` (tested in a mixture with another compound), the “viability change, negative = cytotoxic” value was -6.98%. In the case of `O=C(O[C@H]1CN2CCC1CC2)N1CCc2ccccc2[C@@H]1c1ccccc1`, the “viability change, negative = cytotoxic” value was -29.6%. Same read-out and setting: under `CC(=O)[C@@]1(O)CC[C@H]2[C@@H]3C=C(Cl)C4=CC(=O)CC[C@]4(C)[C@H]3CC[C@@]21C` stands 3.56%; under `O=C(CCCN1CCC(n2c(=S)[nH]c3ccccc32)CC1)c1ccc(F)cc1`, -15.4%. On the same count and under the same terms, under `CC(CC(c1ccccc1)c1ccccc1)NC(C)(C)C` (stereo not given) stands -10.2%; under `CN1CCCC(CN2c3ccccc3Sc3ccccc32)C1` (stereo not given), -28.7%.

In a further experiment the target is Peroxisome proliferator-activated receptor gamma (Homo sapiens) (UniProt P37231). The experiment can be described thus: qHTS assay to identify small molecule agonists of the peroxisome proliferator-activated receptor gamma (PPARg) signaling pathway (AID 743094; active = well fitted activation curve with a large enough effect in the signal ratio in the repeat runs, not every such curve was filed as active; the % refers to the signal ratio). To be noted: HEK293H PPARg-UAS-bla, beta-lactamase FRET ratio, 17 h; series mostly up to 57 µM; activation: at the top concentration. The gist of the method: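 Stably transfected HEK293H cells (GeneBLAzer PPARg UAS-bla) were incubated with test substances for 17 h at 37C after a 5 h pre-incubation; beta-lactamase activity was then detected by FRET substrate fluorescence.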
Chain of Peroxisome proliferator-activated receptor gamma (Homo sapiens) (P37231 whole entry, looked up): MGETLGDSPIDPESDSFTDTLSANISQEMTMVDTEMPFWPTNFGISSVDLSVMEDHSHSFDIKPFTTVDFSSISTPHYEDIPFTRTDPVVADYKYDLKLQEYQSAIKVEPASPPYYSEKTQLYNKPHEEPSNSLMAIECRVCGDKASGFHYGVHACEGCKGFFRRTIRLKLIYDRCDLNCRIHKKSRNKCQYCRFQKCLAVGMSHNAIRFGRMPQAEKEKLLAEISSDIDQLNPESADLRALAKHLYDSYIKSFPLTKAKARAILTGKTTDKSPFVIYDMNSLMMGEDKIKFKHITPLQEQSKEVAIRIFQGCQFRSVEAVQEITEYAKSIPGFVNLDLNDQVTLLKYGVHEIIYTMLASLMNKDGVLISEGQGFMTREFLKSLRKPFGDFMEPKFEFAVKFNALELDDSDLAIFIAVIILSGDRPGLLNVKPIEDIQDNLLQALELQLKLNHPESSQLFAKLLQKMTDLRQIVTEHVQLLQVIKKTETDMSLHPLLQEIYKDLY
Consider `CCC(=O)OCC(=O)[C@@]1(OC(=O)CC)[C@H](C)C[C@H]2[C@@H]3CCC4=CC(=O)C=C[C@]4(C)[C@@]3(F)[C@@H](O)C[C@@]21C`, for which the “activation” value is -8.08%. On to `O=C(OCCO)c1ccccc1O`, for which the “activation” value is -0.472%. As for `N#Cc1ccc2c(c1)N(CCCN1CCC(O)CC1)c1ccccc1S2`, the “activation” value was -8.75%. On the same count and under the same terms, under `O=C(CCCN1CCC(C(=O)c2ccc(F)cc2)CC1)c1ccc(F)cc1` stands -7.33%; under `O=C(O)c1c(Cl)c(Cl)c(Cl)c(Cl)c1-c1c2cc(I)c(=O)c(I)c-2oc2c(I)c(O)c(I)cc12`, -7.03%. Regarding `CCCCCCCCCCCCCCCC(=O)O[C@@H]1CC(C)=C(/C=C/C(C)=C/C=C/C(C)=C/C=C/C=C(C)/C=C/C=C(C)/C=C/C2=C(C)C[C@@H](OC(=O)CCCCCCCCCCCCCCC)CC2(C)C)C(C)(C)C1`, the “activation” value is -0.596%. Same read-out and setting: the result for `CCC(=O)OCC(=O)[C@@]1(OC(=O)CC)[C@@H](C)C[C@H]2[C@@H]3CCC4=CC(=O)C=C[C@]4(C)[C@@]3(F)[C@@H](O)C[C@@]21C` reads -0.596%. Still for that read-out and setting: the result for `COc1ccc(CNCC(O)COc2ccc3[nH]c(=O)ccc3c2)cc1OC` (stereo not given) reads 1.33%. On the same count and under the same terms, under `CC#CCC(C)[C@H](O)/C=C/[C@@H]1[C@H]2C/C(=C/CCCC(=O)O)C[C@H]2C[C@H]1O` (stereo not given in full) stands 3.04%; under `CN(C)CC/C=C1/c2ccccc2CSc2ccccc21`, -7.6% [at 26.2 µM]. Take `CN1CCN(C2=Nc3ccccc3Cc3ccccc32)CC1`: the “activation” value is -5.63%. The same measure, in the same setting: under `CC(C)(C)C1(O)CCN2CC3c4ccccc4CCc4cccc(c43)C2C1` (stereo not given) stands -9.93%; under `c1ccc2c(c1)Sc1ccccc1N2CCN1CCCC1`, -7.82%.

As for `CC(CC(c1ccccc1)c1ccccc1)NC(C)(C)C` (stereo not given), the “activation” value is -8.66%. The same measure, in the same setting: under `C=C[C@]1(C)C[C@@H](OC(=O)CSCCN(CC)CC)[C@]2(C)[C@H](C)CC[C@]3(CCC(=O)[C@H]32)[C@@H](C)[C@@H]1O` stands -2.75%; under `CN1CCCC(CN2c3ccccc3Sc3ccccc32)C1` (stereo not given), -10%.

`CCOC(=O)CN[C@@H](C(=O)N1CC[C@H]1C(=O)NCc1ccc(/C(N)=N/O)cc1)C1CCCCC1`: the “activation” value was -2.59%.
